Experimental data from PubChem BioAssay.
For some assays here: Potency and affinity values are given separately. Activity calls are given as the source filed them. No rule for the calls is given here.

Target: Plasmodium falciparum protein kinase 6 (PK6, PF3D7_1337100) (UniProt Q8IDW1)
Assay: PfPK6 kinase inhibitors, biochemical, TCAMS library (AID 1159586)
Settings: recombinant PfPK6, Kinase-Glo ATP depletion luminescence

Sequence of Plasmodium falciparum protein kinase 6 (PK6, PF3D7_1337100) (Q8IDW1 1-305): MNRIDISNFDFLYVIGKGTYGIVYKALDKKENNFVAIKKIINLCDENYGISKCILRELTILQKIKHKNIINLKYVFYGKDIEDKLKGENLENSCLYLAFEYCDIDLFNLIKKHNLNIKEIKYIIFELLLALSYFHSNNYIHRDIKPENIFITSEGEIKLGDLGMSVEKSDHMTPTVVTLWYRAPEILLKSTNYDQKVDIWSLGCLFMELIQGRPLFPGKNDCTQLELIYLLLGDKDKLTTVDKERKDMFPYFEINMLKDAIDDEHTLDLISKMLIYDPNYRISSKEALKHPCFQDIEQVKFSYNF

outcome, inactive:
COc1ccc(Cn2c(Nc3cccc(C(F)(F)F)c3)nc3cc(C(=O)NCCN4CCCC4)cnc32)cc1Cl
O=C(Nc1cccc(C(F)(F)F)c1)c1cc([N+](=O)[O-])cc2cn[nH]c12
CSc1nc2cc3c(cc2n1C(=O)c1ccc(C)cc1)OCCO3
COc1ccccc1-c1cccc(-c2cccc(NC(=O)c3ccc([N+](=O)[O-])o3)c2)n1
COc1ccc2ncc(C#N)c(CCN3CCC(NCc4cnc5c(c4)OCCO5)CC3)c2n1
C[C@H](N[C@H]1CCCc2c1[nH]c1ccc(Br)cc21)c1ccccc1
CS(=O)(=O)n1c(CN2CCN(c3ncc(C(F)(F)F)cc3Cl)CC2)nc2ccccc21
O=C(COc1ccccc1)N(Cc1ccc(-c2ccc(CNC3Cc4ccccc4C3)cc2)cc1)C1CCNCC1
CN(C)S(=O)(=O)c1ccc(Nc2nc(NCCC3C=NC=N3)nc3cc[nH]c(=O)c23)cc1 (stereo not given)
COc1ccc2nccc([C@@H](O)CN3CCC(NCc4nc5c(OCc6ccccc6)cccc5[nH]4)CC3)c2c1
COc1ccc2ncc(F)c(CCN3CCC(NCc4cc(C)c5c(c4)OCCO5)CC3)c2n1
C[C@H](Cc1ccc(OCCNC[C@H](O)c2cccc(Cl)c2)cc1)NC[C@H](O)c1ccc(Cl)c(Cl)c1
c1cc(CN2CCc3ccccc3CC2)cc(-c2c[nH]c3nc(NC4CCCC4)ncc23)c1
CCSc1ccc(C)cc1CON1C(N)=NC(N)=NC1(C)C
Cc1ccc(S(=O)(=O)NC2=NC(C)(C)N(OCc3ccc(Cl)c(Cl)c3)C(N)=N2)cc1
CC(C)n1cc2c(ccc3nc(N)nc(N)c32)n1
CCN(CC)CCNc1nc(C=Cc2ccc(Cl)cc2)nc2cc3ccccc3cc12
Cc1cccc(C(=O)N2CCN(Cc3cccc(NC(=O)c4ccco4)c3)CC2)c1
CC1(CCN2CCC(c3c[nH]c4cnccc34)CC2)CCCc2c(Br)cccc2C1=O (stereo not given)
CC(C)N(CC(=O)c1ccc(O)c(C(=O)O)c1)Cc1ccccc1
O=C(COc1ccccc1Cc1ccccc1)Nc1cc(Cl)ccc1-n1cncn1
Cc1ccccc1C1CCN(c2ccc(C(=O)Nc3ccccc3)cn2)CC1
COc1ccc(CCNC(C)Cc2ccc(C(=O)Nc3ccc(CC(C)NCCc4cccc(Cl)c4)cc3)cc2)cc1 (stereo not given)
CC1(C)N=C(N)N=C(N)N1OCC1CCCCC1
Cc1cc(N[C@@H](CC(C)C)C(=O)NCc2cccs2)nc(Nc2ccccc2)n1
COc1cc(Cc2cnc(N)nc2N)cc(OCCCCCC(N)=O)c1OC
CCn1ccc2c3c(N)nc(N)nc3ccc21
COc1ccc(-c2ccc(NC(=O)c3ccc(C#N)cc3)cc2)cc1CN(C)CCN(C)C
COCCN1CCC(N(Cc2ccc(-c3ccc(OC(F)(F)F)cc3)cc2)C(=O)Cn2c(CCc3cccc(F)c3F)cc(=O)c3ccccc32)CC1
CC(C)CCN(Cc1cncn1Cc1ccccc1F)C(=O)c1cncc(-c2ccccc2)c1
Nc1cccc(CNCc2ccc(-c3ccc(-c4nc5ccc(F)cc5[nH]4)s3)cc2)c1
CC(C)CC1c2[nH]c3ccccc3c(=O)c2CN1C(=O)OC(C)(C)C (stereo not given)
Cc1cccc(CC(N)=NCCCCCCN=C(N)Cc2cccc(C)c2)c1
CN1CCN(c2ccnc3ccc(NC(=O)Nc4ccc(-c5ccccc5)cc4)cc23)CC1
Cc1ccc2c(OCCN3CCC(Cc4ccc5c(c4)NC(=O)CO5)CC3)cc(F)cc2n1
Cc1nn(-c2ccc(Cl)cc2)c2[nH]c(CN3CCN(c4cccc(Cl)c4)CC3)cc(=O)c12
CC(CN(C)C)C(=O)Nc1cccc(-c2ccc(-c3nc4ccccc4[nH]3)s2)c1 (stereo not given)
CN1CCN(CCCN(Cc2ccc(-c3cccc(CNCc4ccc5c(c4)OCO5)c3)cc2)C(=O)Nc2ccccc2)CC1
Cc1cnc(Nc2ccccc2)nc1N[C@@H](CCCN)C(=O)Nc1ccccc1
CC(C)(C)SCC(O)Cn1c2ccc(Br)cc2c2cc(Br)ccc21 (stereo not given)

Target: Protein kinase 7 (PK7), Plasmodium falciparum 3D7 (PF3D7_0213400) (UniProt Q7YTF7)
Assay: inhibition of Plasmodium PK7 catalytic activity – biochemical, TCAMS antimalarial set, Kinase-Glo luminescence (AID 1159587)
Settings: recombinant PfPK7, Kinase-Glo ATP depletion luminescence

Sequence of Protein kinase 7 (PK7), Plasmodium falciparum 3D7 (PF3D7_0213400) (Q7YTF7 1-343): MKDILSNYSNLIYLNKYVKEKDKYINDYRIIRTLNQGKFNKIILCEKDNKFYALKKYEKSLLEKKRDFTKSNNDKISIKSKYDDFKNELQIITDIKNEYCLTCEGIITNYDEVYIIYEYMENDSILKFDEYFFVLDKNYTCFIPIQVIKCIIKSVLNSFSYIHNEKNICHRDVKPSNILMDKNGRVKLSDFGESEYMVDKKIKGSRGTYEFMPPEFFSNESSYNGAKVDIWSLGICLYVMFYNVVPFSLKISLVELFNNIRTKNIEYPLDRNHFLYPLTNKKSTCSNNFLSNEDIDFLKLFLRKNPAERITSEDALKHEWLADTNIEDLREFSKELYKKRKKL

outcome, inactive:
COc1ccc(Cn2c(Nc3cccc(C(F)(F)F)c3)nc3cc(C(=O)NCCN4CCCC4)cnc32)cc1Cl
O=C(Nc1cccc(C(F)(F)F)c1)c1cc([N+](=O)[O-])cc2cn[nH]c12
CSc1nc2cc3c(cc2n1C(=O)c1ccc(C)cc1)OCCO3
COc1ccccc1-c1cccc(-c2cccc(NC(=O)c3ccc([N+](=O)[O-])o3)c2)n1
COc1ccc2ncc(C#N)c(CCN3CCC(NCc4cnc5c(c4)OCCO5)CC3)c2n1
C[C@H](N[C@H]1CCCc2c1[nH]c1ccc(Br)cc21)c1ccccc1
CS(=O)(=O)n1c(CN2CCN(c3ncc(C(F)(F)F)cc3Cl)CC2)nc2ccccc21
O=C(COc1ccccc1)N(Cc1ccc(-c2ccc(CNC3Cc4ccccc4C3)cc2)cc1)C1CCNCC1
CN(C)S(=O)(=O)c1ccc(Nc2nc(NCCC3C=NC=N3)nc3cc[nH]c(=O)c23)cc1 (stereo not given)
COc1ccc2nccc([C@@H](O)CN3CCC(NCc4nc5c(OCc6ccccc6)cccc5[nH]4)CC3)c2c1
COc1ccc2ncc(F)c(CCN3CCC(NCc4cc(C)c5c(c4)OCCO5)CC3)c2n1
C[C@H](Cc1ccc(OCCNC[C@H](O)c2cccc(Cl)c2)cc1)NC[C@H](O)c1ccc(Cl)c(Cl)c1
c1cc(CN2CCc3ccccc3CC2)cc(-c2c[nH]c3nc(NC4CCCC4)ncc23)c1
CCSc1ccc(C)cc1CON1C(N)=NC(N)=NC1(C)C
Cc1ccc(S(=O)(=O)NC2=NC(C)(C)N(OCc3ccc(Cl)c(Cl)c3)C(N)=N2)cc1
CC(C)n1cc2c(ccc3nc(N)nc(N)c32)n1
CCN(CC)CCNc1nc(C=Cc2ccc(Cl)cc2)nc2cc3ccccc3cc12
Cc1cccc(C(=O)N2CCN(Cc3cccc(NC(=O)c4ccco4)c3)CC2)c1
CC1(CCN2CCC(c3c[nH]c4cnccc34)CC2)CCCc2c(Br)cccc2C1=O (stereo not given)
CC(C)N(CC(=O)c1ccc(O)c(C(=O)O)c1)Cc1ccccc1
O=C(COc1ccccc1Cc1ccccc1)Nc1cc(Cl)ccc1-n1cncn1
Cc1ccccc1C1CCN(c2ccc(C(=O)Nc3ccccc3)cn2)CC1
COc1ccc(CCNC(C)Cc2ccc(C(=O)Nc3ccc(CC(C)NCCc4cccc(Cl)c4)cc3)cc2)cc1 (stereo not given)
CC1(C)N=C(N)N=C(N)N1OCC1CCCCC1
Cc1cc(N[C@@H](CC(C)C)C(=O)NCc2cccs2)nc(Nc2ccccc2)n1
COc1cc(Cc2cnc(N)nc2N)cc(OCCCCCC(N)=O)c1OC
CCn1ccc2c3c(N)nc(N)nc3ccc21
COc1ccc(-c2ccc(NC(=O)c3ccc(C#N)cc3)cc2)cc1CN(C)CCN(C)C
COCCN1CCC(N(Cc2ccc(-c3ccc(OC(F)(F)F)cc3)cc2)C(=O)Cn2c(CCc3cccc(F)c3F)cc(=O)c3ccccc32)CC1
CC(C)CCN(Cc1cncn1Cc1ccccc1F)C(=O)c1cncc(-c2ccccc2)c1
Nc1cccc(CNCc2ccc(-c3ccc(-c4nc5ccc(F)cc5[nH]4)s3)cc2)c1
CC(C)CC1c2[nH]c3ccccc3c(=O)c2CN1C(=O)OC(C)(C)C (stereo not given)
Cc1cccc(CC(N)=NCCCCCCN=C(N)Cc2cccc(C)c2)c1
CN1CCN(c2ccnc3ccc(NC(=O)Nc4ccc(-c5ccccc5)cc4)cc23)CC1
Cc1ccc2c(OCCN3CCC(Cc4ccc5c(c4)NC(=O)CO5)CC3)cc(F)cc2n1
Cc1nn(-c2ccc(Cl)cc2)c2[nH]c(CN3CCN(c4cccc(Cl)c4)CC3)cc(=O)c12
CC(CN(C)C)C(=O)Nc1cccc(-c2ccc(-c3nc4ccccc4[nH]3)s2)c1 (stereo not given)
CN1CCN(CCCN(Cc2ccc(-c3cccc(CNCc4ccc5c(c4)OCO5)c3)cc2)C(=O)Nc2ccccc2)CC1
Cc1cnc(Nc2ccccc2)nc1N[C@@H](CCCN)C(=O)Nc1ccccc1
CC(C)(C)SCC(O)Cn1c2ccc(Br)cc2c2cc(Br)ccc21 (stereo not given)
